Experimental data as given in PubChem BioAssay (NCI).
The panel holds about 83,000 compounds, 20% with a hit somewhere; the sample as a whole holds those more often.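 In brief: 96-well plates, 48 h treatment, single concentration, percent growth endpoint.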 Calls of active or inactive are those of the source. How the source made its calls: active means growth percent below 10; inactive means the rest.

Legend:
Experiment in all cases: NCI-60 one-dose screen, 48 h (100 = growth as untreated, 0 = no growth, -100 = all killed)
Conditions in all cases: 10 µM unless noted
SR leukemia = test system: SR leukemia
RPMI-8226 leukemia = test system: RPMI-8226 leukemia
OVCAR-8 ovarian = test system: OVCAR-8 ovarian
OVCAR-5 ovarian = test system: OVCAR-5 ovarian
OVCAR-4 ovarian = test system: OVCAR-4 ovarian
SK-OV-3 ovarian = test system: SK-OV-3 ovarian
IGROV1 ovarian = test system: IGROV1 ovarian
OVCAR-3 ovarian = test system: OVCAR-3 ovarian
HS 578T breast = test system: HS 578T breast
NCI/ADR-RES ovarian = test system: NCI/ADR-RES ovarian
T-47D breast = test system: T-47D breast
BT-549 breast = test system: BT-549 breast
MDA-MB-435 melanoma = test system: MDA-MB-435 melanoma
SW-620 colon = test system: SW-620 colon
MCF7 breast = test system: MCF7 breast
HCT-116 colon = test system: HCT-116 colon
HCC-2998 colon = test system: HCC-2998 colon
KM12 colon = test system: KM12 colon

Measured: growth

C=CN(C(=O)N1CCN(c2cc3c(cc2F)c(=O)c(C(=O)O)cn3C2CC2)CC1)c1nc(-c2ccccc2)cs1
inactive: SR leukemia 86.2% | RPMI-8226 leukemia 93.4% | OVCAR-8 ovarian 91.3% | OVCAR-5 ovarian 102% | OVCAR-4 ovarian 93.1% | SK-OV-3 ovarian 87.8% | IGROV1 ovarian 105% | OVCAR-3 ovarian 108% | HS 578T breast 97.8% | NCI/ADR-RES ovarian 103% | T-47D breast 78.9% | BT-549 breast 101% | MDA-MB-435 melanoma 96.4% | SW-620 colon 112% | MCF7 breast 94.8% | HCT-116 colon 86% | HCC-2998 colon 103% | KM12 colon 104%

CN1C(=O)N2CN3CCCN(C3)CN3C(=S)NC1C23 (stereo unspecified)
inactive: SR leukemia 97.4% | RPMI-8226 leukemia 93.6% | OVCAR-8 ovarian 101% | OVCAR-5 ovarian 109% | OVCAR-4 ovarian 102% | SK-OV-3 ovarian 93.3% | IGROV1 ovarian 104% | OVCAR-3 ovarian 107% | HS 578T breast 101% | NCI/ADR-RES ovarian 109% | T-47D breast 105% | BT-549 breast 117% | MDA-MB-435 melanoma 106% | SW-620 colon 101% | MCF7 breast 95.4% | HCT-116 colon 106% | HCC-2998 colon 103% | KM12 colon 104%

C=CN(C(=O)N1CCN(c2cc3c(cc2F)c(=O)c(C(=O)O)cn3C2CC2)CC1)c1nc(-c2ccc(Cl)cc2)cs1
inactive: SR leukemia 33.2% | RPMI-8226 leukemia 15.9% | OVCAR-8 ovarian 67.3% | OVCAR-5 ovarian 85.7% | OVCAR-4 ovarian 78.4% | SK-OV-3 ovarian 74.7% | IGROV1 ovarian 21.4% | OVCAR-3 ovarian 53.9% | HS 578T breast 54.3% | NCI/ADR-RES ovarian 90.6% | T-47D breast 76.2% | BT-549 breast 63.1% | MDA-MB-435 melanoma 74.8% | SW-620 colon 93.9% | MCF7 breast 51.3% | HCT-116 colon 24.1% | HCC-2998 colon 95.9% | KM12 colon 61.8%

CCOC(=O)C1=C(CC(O)c2ccc(OC)cc2OC)NC(=O)NC1c1ccccc1 (stereo unspecified)
inactive: SR leukemia 75.9% | RPMI-8226 leukemia 99.2% | OVCAR-8 ovarian 109% | OVCAR-5 ovarian 88.7% | OVCAR-4 ovarian 106% | SK-OV-3 ovarian 114% | IGROV1 ovarian 118% | OVCAR-3 ovarian 109% | HS 578T breast 117% | NCI/ADR-RES ovarian 107% | T-47D breast 110% | BT-549 breast 102% | MDA-MB-435 melanoma 99.4% | SW-620 colon 115% | MCF7 breast 120% | HCT-116 colon 89.2% | HCC-2998 colon 90.6% | KM12 colon 115%

Cc1nc(N/N=C/c2cn(-c3ccccc3)nc2-c2cc3ccccc3oc2=O)sc1N=Nc1ccccc1
active: MDA-MB-435 melanoma 3.67%
inactive: SR leukemia 29.9% | RPMI-8226 leukemia 89.3% | OVCAR-8 ovarian 103% | OVCAR-5 ovarian 104% | OVCAR-4 ovarian 85.4% | SK-OV-3 ovarian 109% | IGROV1 ovarian 89.1% | OVCAR-3 ovarian 92.1% | HS 578T breast 90.2% | NCI/ADR-RES ovarian 88% | T-47D breast 83.2% | BT-549 breast 78.3% | SW-620 colon 78.8% | MCF7 breast 68.3% | HCT-116 colon 87.4% | HCC-2998 colon 104% | KM12 colon 63.7%

O=c1oc2ccccc2cc1-c1nn(-c2ccccc2)cc1-c1nn[nH]n1
inactive: SR leukemia 92.4% | RPMI-8226 leukemia 100% | OVCAR-8 ovarian 104% | OVCAR-5 ovarian 93.2% | OVCAR-4 ovarian 97.9% | SK-OV-3 ovarian 99.8% | IGROV1 ovarian 99.1% | OVCAR-3 ovarian 114% | HS 578T breast 105% | NCI/ADR-RES ovarian 102% | T-47D breast 100% | BT-549 breast 103% | MDA-MB-435 melanoma 99.5% | SW-620 colon 102% | MCF7 breast 94.8% | HCT-116 colon 96.5% | HCC-2998 colon 110% | KM12 colon 106%

COc1ccc(-c2nc(SCC(=O)Nc3nc4ccc(C)cc4s3)[nH]c(=O)c2C#N)cc1OC
inactive: SR leukemia 75.2% | RPMI-8226 leukemia 110% | OVCAR-8 ovarian 101% | OVCAR-5 ovarian 111% | OVCAR-4 ovarian 105% | SK-OV-3 ovarian 74.2% | IGROV1 ovarian 95.9% | OVCAR-3 ovarian 112% | HS 578T breast 87.4% | NCI/ADR-RES ovarian 98.3% | T-47D breast 94.8% | BT-549 breast 97.8% | MDA-MB-435 melanoma 101% | SW-620 colon 96.2% | MCF7 breast 95.6% | HCT-116 colon 94.8% | HCC-2998 colon 105% | KM12 colon 102%

O=c1ccc2ccc(OCCN3CCCCC3)cc2o1
inactive: OVCAR-8 ovarian 95.2% | OVCAR-5 ovarian 102% | OVCAR-4 ovarian 113% | SK-OV-3 ovarian 82.7% | IGROV1 ovarian 110% | OVCAR-3 ovarian 113% | HS 578T breast 96.5% | NCI/ADR-RES ovarian 99.9% | T-47D breast 95.5% | BT-549 breast 100% | MDA-MB-435 melanoma 101% | SW-620 colon 93.9% | MCF7 breast 106% | HCT-116 colon 89% | HCC-2998 colon 98% | KM12 colon 104%
active: SR leukemia -35.7% | RPMI-8226 leukemia -23.8%

Cc1ccc(NC(=O)c2cc3ccccc3cc2O)c(C)c1
inactive: SR leukemia 76.8% | RPMI-8226 leukemia 29.4% | OVCAR-8 ovarian 109% | OVCAR-5 ovarian 96.9% | OVCAR-4 ovarian 74.4% | SK-OV-3 ovarian 99.4% | IGROV1 ovarian 80.4% | OVCAR-3 ovarian 66.4% | HS 578T breast 98.9% | NCI/ADR-RES ovarian 82.8% | T-47D breast 97.2% | BT-549 breast 75.9% | MDA-MB-435 melanoma 72.5% | SW-620 colon 78.1% | MCF7 breast 92.7% | HCT-116 colon 75.8% | HCC-2998 colon 96.7% | KM12 colon 83.1%

Cc1cccc(N=Nc2cccc(C)c2)c1
inactive: SR leukemia 108% | RPMI-8226 leukemia 110% | OVCAR-8 ovarian 103% | OVCAR-5 ovarian 94.2% | OVCAR-4 ovarian 107% | SK-OV-3 ovarian 106% | IGROV1 ovarian 102% | OVCAR-3 ovarian 113% | HS 578T breast 117% | NCI/ADR-RES ovarian 108% | T-47D breast 110% | BT-549 breast 108% | MDA-MB-435 melanoma 100% | SW-620 colon 106% | MCF7 breast 97.5% | HCT-116 colon 111% | HCC-2998 colon 112% | KM12 colon 110%

O=c1oc2c(cc1-c1ccccc1)c[n+]([O-])c1ccccc21
inactive: SR leukemia 103% | RPMI-8226 leukemia 98.2% | OVCAR-8 ovarian 94.9% | OVCAR-5 ovarian 102% | OVCAR-4 ovarian 98.6% | SK-OV-3 ovarian 104% | IGROV1 ovarian 102% | OVCAR-3 ovarian 112% | HS 578T breast 99.9% | NCI/ADR-RES ovarian 109% | T-47D breast 91% | BT-549 breast 95.5% | MDA-MB-435 melanoma 101% | SW-620 colon 103% | MCF7 breast 91.1% | HCT-116 colon 98.8% | HCC-2998 colon 107% | KM12 colon 104%

Fc1cc2[nH]ncc2c2c3c(c(-c4cn[nH]c4C(F)(F)F)nc12)CCCC3
inactive: OVCAR-4 ovarian 24.1% | NCI/ADR-RES ovarian 45.6% | MDA-MB-435 melanoma 26.2%
active: SR leukemia -30.2% | RPMI-8226 leukemia 8.27% | OVCAR-8 ovarian 6.94% | OVCAR-5 ovarian 4.77% | SK-OV-3 ovarian -24.5% | IGROV1 ovarian 0.245% | OVCAR-3 ovarian -11.3% | HS 578T breast -18.4% | T-47D breast -16.2% | BT-549 breast -64.2% | SW-620 colon 4.23% | MCF7 breast 2.27% | HCT-116 colon 1.05% | HCC-2998 colon -14.2% | KM12 colon 9.4%

Cc1ccc2cnc(N)c(C#Cc3cc(C(=O)Nc4ccc(CN5CCN(C)CC5)c(C(F)(F)F)c4)cnc3C)c2c1
active: SR leukemia -36.1% | RPMI-8226 leukemia -40.6% | OVCAR-5 ovarian -59.1% | HS 578T breast -12.4% | MDA-MB-435 melanoma -69.3% | SW-620 colon -77.3% | MCF7 breast -50.8% | HCT-116 colon -83.9% | KM12 colon 0.561%
inactive: OVCAR-8 ovarian 48.4% | OVCAR-4 ovarian 37.6% | SK-OV-3 ovarian 50.5% | IGROV1 ovarian 11% | OVCAR-3 ovarian 32.4% | NCI/ADR-RES ovarian 22.8% | T-47D breast 66.8% | BT-549 breast 16.5% | HCC-2998 colon 54%

O=C(CCCCCCCC(=O)N1CCCCC1)N1CCCCC1
inactive: SR leukemia 135% | RPMI-8226 leukemia 103% | OVCAR-8 ovarian 98.8% | OVCAR-5 ovarian 98.7% | OVCAR-4 ovarian 107% | SK-OV-3 ovarian 115% | IGROV1 ovarian 109% | OVCAR-3 ovarian 111% | HS 578T breast 96.5% | NCI/ADR-RES ovarian 89% | T-47D breast 117% | BT-549 breast 96.4% | MDA-MB-435 melanoma 105% | SW-620 colon 92.2% | MCF7 breast 97.1% | HCT-116 colon 94.8% | HCC-2998 colon 86.5% | KM12 colon 100%

O=C1C(Cl)=C(Nc2ccccc2)C(=O)c2ccccc21
active: SR leukemia -21% | RPMI-8226 leukemia -7.02% | OVCAR-8 ovarian -32.1% | OVCAR-4 ovarian -96.9% | IGROV1 ovarian -77.6% | OVCAR-3 ovarian -96.7% | NCI/ADR-RES ovarian -15.2% | T-47D breast -2.5% | BT-549 breast -94.7% | MDA-MB-435 melanoma -97.7% | SW-620 colon -72% | MCF7 breast -58% | HCT-116 colon -96.2% | HCC-2998 colon -15.6%
inactive: OVCAR-5 ovarian 75.7% | SK-OV-3 ovarian 75.1% | HS 578T breast 54% | KM12 colon 46.9%

COc1ccc(-c2nc3c(c(-c4ccc(Cl)cc4)nn3-c3ccccc3)c(-c3ccccc3)c2C#N)cc1
inactive: SR leukemia 114% | RPMI-8226 leukemia 106% | OVCAR-8 ovarian 100% | OVCAR-5 ovarian 103% | OVCAR-4 ovarian 116% | SK-OV-3 ovarian 122% | IGROV1 ovarian 111% | OVCAR-3 ovarian 111% | HS 578T breast 114% | NCI/ADR-RES ovarian 108% | T-47D breast 94.3% | BT-549 breast 106% | MDA-MB-435 melanoma 105% | SW-620 colon 104% | MCF7 breast 96% | HCT-116 colon 101% | HCC-2998 colon 115% | KM12 colon 98.5%

COC(=O)[C@@]12CC=C(C)[C@]3(C[C@H](c4ccoc4)OC3=O)[C@H]1C=C[C@@H](O)[C@@]2(O)C(=O)OC
inactive: SR leukemia 89.2% | RPMI-8226 leukemia 120% | OVCAR-8 ovarian 96.4% | OVCAR-5 ovarian 103% | OVCAR-4 ovarian 110% | SK-OV-3 ovarian 99.9% | IGROV1 ovarian 92.4% | OVCAR-3 ovarian 105% | HS 578T breast 111% | NCI/ADR-RES ovarian 102% | T-47D breast 110% | BT-549 breast 110% | MDA-MB-435 melanoma 102% | SW-620 colon 113% | MCF7 breast 101% | HCT-116 colon 97.7% | HCC-2998 colon 101% | KM12 colon 103%
